High-throughput results (PubChem)
Tgondii IFNg – T. gondii growth inhibition with IFN-gamma, primary screen, cell-based; Toxoplasma gondii growth in IFN-gamma-treated host cells; active compounds read low; activity change, negative = inhibition, % (no concentration beside the values); 3.8% of 69,000 active; AID 1259416, 2018; in the data active means activity change below about -70%, passing the limit was not always enough;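 further: host cells are HeLa cells infected with Toxoplasma gondii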
Active calls of the source: *; i = inactive. The entries come from a sample that favours hits as a whole.

SMILES	Tgondii IFNg
COc1ccccc1N1CCN(C(=O)Nc2ccc(F)cc2)CC1	-22
CCN1CCNC(=O)C1CC(=O)N1CCc2[nH]nc(-c3ccccc3F)c2C1 (centres undefined)	8
Cc1cc(N(C)C)cc(C2CCNC2)n1 (centres undefined)	-38
COc1cc2c(Oc3ccc(NC(=O)C4(C(=O)Nc5ccc(F)cc5)CC4)cc3F)ccnc2cc1OCCCN1CCOCC1	-68
CC(C)Nc1ncc2c(c1C(=O)O)CCN(S(=O)(=O)C1CC1)C2	-2
CC(C)(O)C#Cc1ccc(-c2n[nH]c(Cc3ccccc3)n2)o1	-24
O=C(Nc1cccc(Cl)c1)c1c(O)c2cccnc2n(-c2cccc(F)c2)c1=O	-32
O=C(C1CCOCC1)N1CC[C@H]2[C@H](CCCN2C(=O)/C=C/c2cccc(F)c2)C1	-49
COc1ccc(C)cc1NC(=O)Nc1ccc(-c2nc(-c3cc(C)ccc3C)co2)cc1	-72*
CCO[C@H]1CO[C@@]2(CCCN(C(=O)COc3ccccc3OC)C2)C1	58
O=C(Cc1ccccc1)NO	-36
c1ccc(C(c2ccccc2)c2n[nH]c3c2CNCC3)cc1	-49
COCCN(Cc1cccs1)S(=O)(=O)c1ccc2[nH]c(=O)ccc2c1	43
C#C[C@]1(OC(C)=O)CC[C@H]2[C@@H]3CCC4=C[C@@H](OC(C)=O)CC[C@@H]4[C@H]3CC[C@@]21C	-34
c1coc(Cn2ccnc2-c2ccc(-c3ccn[nH]3)o2)c1	4
Cc1cc(C)cc(NC(=O)C(=O)NCCc2csc(-c3cccc(F)c3)n2)c1	-92*
CCN(CC)[C@@H]1CN(S(=O)(=O)c2cn(C)cn2)[C@H]2COC[C@@H]12	0
COc1ccc([C@@H]2C[C@H](NC(C)=O)C[C@H](CC(C)C)O2)c(OC)c1OC	-1
OCCCCn1cnc(-c2ccccc2)c1-c1ccc2cccc(Cl)c2n1	-88*
O=c1[nH]c2cc3c(cc2cc1CNc1ccc(N2CCCCC2)cc1)CCC3	-99*
CN(C)C(=O)COCC1CC2(CCN(Cc3cnn(C)c3)CC2)CO1 (centres undefined)	-32
CCCN1C(=O)CCc2cc(NC(=O)C(CC)c3ccccc3)ccc21 (centres undefined)	-82*
C=CCNc1ccc(C(=O)N2CCN(C(=O)c3ccccc3)CC2)cc1	1
CCC(C)[C@H]1O[C@]2(CC[C@@H]1C)C[C@@H]1C[C@@H](C/C=C(\C)[C@@H](OC3C[C@H](OC)C(O[C@H]4C[C@H](OC)[C@@H](O)[C@H](C)O4)[C@H](C)O3)[C@@H](C)/C=C/C=C3\CO[C@@H]4[C@H](O)C(C)=C[C@@H](C(=O)O1)[C@]34O)O2 (some centres undefined)	-80*
CCOC(=O)c1cc(C(N)=S)c(C)nc1C(F)(F)F	-79*
SMILES	Tgondii IFNg
CN(C)CCN1CCC2(CC1)CC(NCc1cccs1)c1ccccc12 (centres undefined)	-35
Cc1cc(C(=O)Nc2ccc3c(c2)C(=O)N(C)[C@@H]2CC[C@@H](CC(=O)NCc4ccc(-c5ccccc5)cc4)O[C@@H]2CO3)no1	-60
COc1ccc(CNC(=O)Cn2ncc3c(N4CCCCC4)ncnc32)cc1	-102*
Cc1noc(C)c1NC(=O)Nc1ccc2c(c1)C(=O)N([C@H](C)CO)C[C@H](C)[C@@H](CN(C)S(=O)(=O)c1cccs1)OCCCC[C@@H](C)O2	157
CCCCN(C(=O)c1ccc(Br)cc1)C1(C(=O)NCc2ccccc2)CCN(C(C)=O)CC1	-25
O=S(=O)(Nc1cc(Sc2ncn[nH]2)c(O)c2ccccc12)c1cccs1	-98*
S=c1nc[nH]c2nc[nH]c12	-71*
CCOc1ccc(-c2nc(Cc3noc(-c4ccccc4OC)n3)c(C)o2)cc1	-60
Cn1c(SCC(=O)N2c3ccccc3Sc3ccccc32)nnc1-c1ccncc1	49
COc1ccc(NC(=O)C2=C(C)C(=O)OC23CCN(C(C)=O)CC3)cc1OC	107
CN1CCOCC2(CCCN(C(=O)Cc3ccsc3)C2)C1 (centres undefined)	3
COc1ccc(-c2cc(F)c(OC)c(F)c2)cn1	-9
O=C(Nc1cccc(F)c1)N1CCC2(CC1)Nc1cc(F)ccc1-n1cccc12	i
CCOc1ccc(-c2nc3c(s2)CN(S(=O)(=O)c2ccc(F)cc2)CC3)cc1	43
O=C(Cn1c(=O)cc(C(=O)N2CCCCC2)c2ccccc21)NCc1ccccc1Cl	-1
C=C(C)COc1ccc(C(=O)N(CC2CCC(=O)N2)C(C)C)cc1 (centres undefined)	-3
Cc1c[nH]c(CN2CCCC(CCc3ccccc3F)C2)c(C)c1=O (centres undefined)	-89*
C=CCNc1cnn(C23CC4CC(CC(C4)C2)C3)c(=O)c1Cl	-23
CCc1ccc(-c2c(-c3ccccc3)ncn2CCc2cnc[nH]2)nc1	-15
COc1ccc(-c2ncc(CN3CCCC(C(=O)c4cccc(OC(C)C)c4)C3)cn2)cc1 (centres undefined)	-59
CC(=O)N1C[C@@H]2C(=O)N(C)C3(CCN(S(=O)(=O)Cc4ccccc4)CC3)[C@H]2C1	-42
COc1ccc(CCN2C(=O)CSC2c2ccc(OC)c(OC)c2)cc1OC (centres undefined)	-29
Cc1cc(C(F)(F)F)nc(CCNCc2nnc(-c3ccc(C)n3C)o2)n1	6
O=C(NCCc1csc(-c2cccc(F)c2)n1)c1ccc(C(F)(F)F)cc1	-51
Cc1ccc(C2c3[nH]c4ccccc4c3CCN2C(=O)COc2ccccc2)cc1 (centres undefined)	-117*
SMILES	Tgondii IFNg
COc1ccccc1C(=O)Nc1ccc(-c2nc(-c3ccc(C)cc3)co2)cc1	-55
O=C(c1cccs1)N1Cc2ccnn2CC(COCC2CC2)C1 (centres undefined)	-45
CC(C(=O)N1CCC(c2nn(C)c3ncccc23)CC1)c1ccccc1 (centres undefined)	-7
CCc1ccc(Nc2nc(C(=O)NCCOC)nc3ccccc23)cc1	-54
CCc1nc(-c2nccn2CCCn2ccnc2)c(C)[nH]1	-35
CCOc1ccccc1NC(=O)C(=O)NCCc1csc(-c2ccc(Cl)cc2)n1	-51
Cc1cccc(CN2C(=O)CCC3C2CCN3C(=O)c2ccoc2)n1 (centres undefined)	16
C[C@H](CO)N1C[C@H](C)[C@H](CN(C)C(=O)NC2CCCC2)Oc2cc(-c3cncnc3)ccc2S1(=O)=O	44
COCC(=O)N1CCCn2nnc(COCC3CC3)c2C1	-14
O=C1COC2(CCN(C(=O)C3CCOCC3)CC2)CN1	2
c1ccc2c(N3CCN(Cc4cccc5nccnc45)CC3)ncnc2c1	-17
CCn1ncc2c1C(COC)CN(CC1CC1)C2 (centres undefined)	10
COc1cccc(NC(=O)c2cncc(NS(=O)(=O)c3ccc(NC(C)=O)cc3)c2)c1	39
CC(=O)N1CCN(c2nc(C)cc(C)n2)CC1	17
O=C1NCC2(CCCN(C(=O)c3cnc(Nc4ccccc4)nc3)C2)O1 (centres undefined)	56
COc1cc(-c2nnc(C3CCCCC3)o2)ccc1OCc1ccccc1	-81*
c1ccc(Nc2nc(-c3ccccc3)c(-c3ccccc3)s2)cc1	-105*
O=C(NCc1ccccn1)C1CNCCN1C(=O)c1cnc2ccccc2c1 (centres undefined)	2
FC(F)(F)c1ccncc1-c1ncc(-c2cccc(Cl)c2)o1	-95*
O=C(C1CCC2(CCN(Cc3ccccc3F)CC2)O1)N1CCCO1 (centres undefined)	-18
CNC(=O)c1cnc(C)nc1CCNS(=O)(=O)c1cn(CC(C)C)nc1C	-33
O=C(CN1CCN(S(=O)(=O)N2CCCC2)CC1)Nc1ccc2c(c1)OCCCO2	11
CCCN1CCN(C(=O)c2cnccn2)C(Cc2cccc(-c3ccccc3)c2)C1=O (centres undefined)	-23
Cc1ccc(S(=O)(=O)Nc2c(Cl)c(Cl)nc(C#N)c2Cl)cc1	-93*
CCc1nc(OCC(=O)Nc2ccc(Cl)c(C(F)(F)F)c2)c2ccccc2n1	-14
COc1cccc(-c2cn[nH]c2C2CCN(C(=O)c3ccc(C)[nH]c3=O)CC2)c1	6
Cc1c(/C=C/c2nc3ccccc3c(=O)n2-c2ccccn2)c2ccccc2n1C	124
